# This is one part of a sample in which hits are shown more often than they occur.
# PglD inh = inhibitors of Campylobacter jejuni PglD acetyltransferase | purified PglD enzyme, DTNB colorimetric CoA detection | inhibition, % at 12.5 µM | hit rate 0.098% among 360,000 | AID 602405; in the data active = inhibition above about 16%, passing the limit was not always enough; inconclusive = no clear call, values can overlap the other calls
# Rtt109 HAT inh = inhibitors of Candida albicans Rtt109/Vps75 histone acetyltransferase; hit rate 0.16% among 330,000; inhibition, % at 34.9 µM; Q5AAJ8; purified Rtt109/Vps75, ThioGlo CoA-SH fluorescence, 4 h;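 active = inhibition of at least 50% in every replicate; inconclusive = best replicate reaches 50% inhibition but some replicates fall short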
# Target sequence (Q5AAJ8 whole entry, looked up): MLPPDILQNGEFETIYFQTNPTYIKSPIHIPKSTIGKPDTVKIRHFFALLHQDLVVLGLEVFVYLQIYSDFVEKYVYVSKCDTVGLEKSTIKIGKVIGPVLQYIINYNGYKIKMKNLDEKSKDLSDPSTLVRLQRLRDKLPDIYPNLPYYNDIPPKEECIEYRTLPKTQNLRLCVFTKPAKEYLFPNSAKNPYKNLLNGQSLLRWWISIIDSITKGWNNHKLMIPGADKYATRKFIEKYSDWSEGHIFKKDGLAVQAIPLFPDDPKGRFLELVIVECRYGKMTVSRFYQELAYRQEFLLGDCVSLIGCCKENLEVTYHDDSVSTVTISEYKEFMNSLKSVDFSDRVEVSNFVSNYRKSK
# DENV2 CPE rescue = protects cells from dengue virus 2 cytopathic effect | DENV2-infected cells, cytopathic effect rescue, plate reader | CPE inhibition, % at 9.99 µM | hit rate 1.7% among 350,000; in the data active = CPE inhibition above about 20%, passing the limit was not always enough; inconclusive = no clear call, values can overlap the other calls; tested in BHK-21 cells;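 note: 0% = median of neutral control wells and 100% = median of positive control wells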
# Glyco luc inh = N-linked glycosylation inhibition | reporter increase, % at 12.5 µM | hit rate 0.23% among 360,000 | D54 ERlucT glycosylation luciferase reporter, 24 h; percent of 100 nM tunicamycin response | AID 588692;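 active = mean luciferase reporter signal, scaled so untreated is 0 and the glycosylation-blocking control 100, at or above a set limit in every replicate; inconclusive = mean reaches the limit but not every replicate does; inactive = mean below the limit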;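 note: luciferase carries N-glycosylation sites so blocking glycosylation raises the light; 0% = median of neutral control wells and 100% = median of 100 nM tunicamycin wells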
# * marks the source's active call; other numbers are inactive results; u = inconclusive; x = no result shown; ! = repeats disagree.
SMILES,PglD inh,Rtt109 HAT inh,DENV2 CPE rescue,Glyco luc inh
COC(=O)C1=C(C(=O)OC)[C@@H]2Nc3ccccc3[C@@]23C[C@@H](C(=O)OC)N(C(=O)c2cccs2)C3=N1,x,1,68*,6
COc1ccccc1C(CNc1ncnc2sc(C)c(C)c12)N(C)C (centres undefined),-3,4,46*,-4
CC(C)NC(=O)N(C)C[C@@H]1OCc2cnnn2CCCC(=O)N([C@@H](C)CO)C[C@@H]1C,1,x,7,x
CO[C@@H]1CN(C)C(=O)c2cc(NC(=O)NC(C)C)ccc2OC[C@H](C)N(CC2CC2)C[C@@H]1C,0,x,8,x
CCC(=O)N1C[C@H](C)[C@H](OC)CN(C)C(=O)c2cc(NC(=O)c3cnccn3)ccc2OC[C@H]1C,2,x,25*,x
C[C@@H]1CN([C@H](C)CO)C(=O)c2cc(NC(=O)Nc3ccc(F)cc3)ccc2O[C@@H](C)CCCCO[C@@H]1CN(C)S(=O)(=O)c1cccs1,-8,x,21*,x
COc1ccc(/C=C/C(=O)c2ccc3c4c(cccc24)CC3)cc1OC,x,3,x,34*
CC(=O)Nc1ccc2c(c1)C(=O)N(C)[C@H]1CC[C@H](CC(=O)N3CCc4ccccc4C3)O[C@@H]1CO2,2,x,-1,x
C[C@@H]1CN([C@H](C)CO)C(=O)Cc2cc(NC(=O)C3CC3)ccc2O[C@H]1CN(C)Cc1ccncc1,0,x,-7,x
Cc1ccc(S(=O)(=O)N/N=C\C=C\c2ccccc2)cc1,x,51*,8,-3
C[C@@H]1CN([C@@H](C)CO)S(=O)(=O)c2ccc(C#CC(C)(C)O)cc2O[C@@H]1CN(C)C(=O)C1CCCCC1,2,x,21*,x
COc1cccc(CN(C)C(=O)[C@@H](Cc2ccccc2)NC(=O)[C@H]2O[C@@H](n3ccc(=O)[nH]c3=O)[C@H](O)[C@@H]2O)c1,x,x,22*,x
COc1cc(C2C(C#N)=C(N)Oc3cc(N)ccc32)cc(OC)c1OC (centres undefined),-1,-4,x,32*
C[C@@H]1CN([C@H](C)CO)C(=O)c2cc(NC(=O)c3ccccc3)ccc2O[C@@H](C)CCCCO[C@H]1CN(C)S(=O)(=O)c1ccc(Cl)cc1,5,x,19,x
O=C(O)C(Cc1ccccc1)NS(=O)(=O)c1ccc(Cl)cc1 (centres undefined),-6,3,-3,0
COc1ccc(S(=O)(=O)N(C)C[C@@H]2OCCCC[C@@H](C)Oc3ccc(NC(=O)Nc4cccc5ccccc45)cc3C(=O)N([C@@H](C)CO)C[C@H]2C)cc1,1,x,6,x
Cc1ccc(-n2ncc3c2CCCC3NC(=O)c2ccoc2)cc1C (centres undefined),-1,-6,-3,-2
Cc1noc(C)c1NC(=O)N(C)C[C@H]1OCc2cnnn2CCCC(=O)N([C@@H](C)CO)C[C@@H]1C,-1,x,1,x
CN(C)c1ccc(-c2nn3c(-c4ccccc4Cl)nnc3s2)cc1,1,x,x,15
O=C(O)C[C@H]1CC[C@H](NC(=O)CCN2CCCCC2)[C@@H](CO)O1,x,x,-6,x
O=C(C1CCCN(S(=O)(=O)c2cccnc2)C1)N1CCN(c2ccccn2)CC1 (centres undefined),-6,-3,87*,1
COc1ccc2c3c(n(C)c2c1)[C@H](CO)N(C(=O)CC1CC1)CC31CCN(C(=O)C2CC2)CC1,x,x,3,x
COc1cc(OC)cc(-c2c(-c3cccs3)c3cc(-c4ccn[nH]4)ccc3n2C)c1,2,3,33*,0
COc1ccccc1-c1ccc([C@@H]2[C@@H](C#N)N[C@@H]2CO)cc1,3,x,5,x
O=C(CSc1ccc(-c2cccnc2)nn1)Nc1ccc(Br)cc1,-3,-8,30*,-1
SMILES,PglD inh,Rtt109 HAT inh,DENV2 CPE rescue,Glyco luc inh
COc1ccc(S(=O)(=O)N(C)C)cc1NC(=O)CN1CCN(C(=O)C2CC2)CC1,2,-16,-6,4
O=C(c1cccc(F)c1)N1C[C@@H]2[C@H](c3ccccc31)[C@H](CO)N2C(=O)C1CC1,8,x,32*,x
Cc1ccc(S(=O)(=O)N(C)C[C@@H]2OCCCC[C@H](C)Oc3ccc(NC(=O)c4ccccc4)cc3C(=O)N([C@@H](C)CO)C[C@H]2C)cc1,10,x,5,x
C=CCOc1c(Cl)cc(Cl)cc1S(=O)(=O)NCCO,-1,-12,77*,2
O=C(C1CCC1)N1[C@@H](CO)[C@@H](c2ccccc2)C12CN(Cc1cccc(Cl)c1)C2,x,x,7,x
O=C(Nc1ccccc1F)N1CC(=O)N2[C@H](CO)[C@@H](c3ccc(-c4ccccc4)cc3)[C@H]2C1,x,x,43*,x
[N-]=[N+]=NCc1ccccc1C[C@]1(C(N)=O)N=C(c2ccc(OCCCO)cc2)O[C@H]1c1ccccc1,0,x,25*,x
O=C(Nc1ccc(F)cc1)N1CC(=O)N2[C@@H](CO)[C@@H](c3ccc(C#Cc4ccc(F)cc4)cc3)[C@@H]2C1,x,x,17,x
N#C[C@@H]1[C@H](c2ccc(C#CC3CCCCC3)cc2)[C@H](CO)N1C(=O)Cc1ccccn1,-3,x,x,x
O=C(N/N=C/c1cccnc1)c1cc(-c2ccccc2OCc2ccccc2)n[nH]1,0,-41,7,41*
CCS(=O)(=O)Nc1ccc2c(c1)C(=O)N(C)C[C@H](OC)[C@@H](C)CN(C(C)=O)[C@@H](C)CO2,1,x,-5,x
CCCCCCC(=O)O,2,18,58*,-1
C#CCOCCOCCOCCNc1nc(N2CCN(C(=O)C([C@@H](C)O)n3cc([C@@H](N)CCCCN)nn3)CC2)nc(N2CCN(C(=O)C([C@@H](C)O)n3cc([C@@H](N)CCCCN)nn3)CC2)n1 (some centres undefined),-1,73*,x,4
COc1ccc(CN(C)C[C@H]2OCCCC[C@H](C)Oc3ccc(NS(C)(=O)=O)cc3C(=O)N([C@@H](C)CO)C[C@@H]2C)cc1,0,x,3,x
O=S(=O)(c1ccccc1)N1CC2(C1)[C@H](c1ccccc1)[C@@H](CO)N2CC1CCOCC1,x,x,36*,x
CCOC(=O)/C=C(\C)Sc1cc(=O)oc2ccccc12,0,17,x,25*
CC(=O)N(C)C[C@H]1Oc2ncc(C#C[C@H](C)O)cc2C(=O)N([C@H](C)CO)C[C@@H]1C,4,x,-1,x
COc1ccc(C(=O)NC2CCCCC2)cc1OC1CCN(C(C)C)CC1,-2,0,4,-2
CCCNC(=O)N1C[C@@H]2[C@H](c3ccccc31)[C@H](CO)N2Cc1cccc(OC)c1,0,x,0,x
O=C(C[C@@H]1CC[C@H]2[C@@H](COC[C@H](O)CN2CCc2ccccc2)O1)NCc1ccc(Oc2ccccc2)cc1,-2,x,24*,x
COc1cc(C)cc(C(=O)C=Cc2ccccc2)c1O,8,5,19,31*

# Assay outcomes (PubChem BioAssay)
